Assay outcomes (PubChem BioAssay)
Hits are enriched below; roughly 4% of the tested compounds scored in any of these assays.
D1 PAM: potentiators of human D1 dopamine receptor; P21728; HEK293 TREx D1 cells, calcium flux, dopamine EC20 potentiation; potentiation, % at 10 µM; 360,000 compounds, 0.036% hits; AID 504651; in the data active means potentiation above about 30%; further: 0% is about no effect
Target sequence (P21728 whole entry, looked up): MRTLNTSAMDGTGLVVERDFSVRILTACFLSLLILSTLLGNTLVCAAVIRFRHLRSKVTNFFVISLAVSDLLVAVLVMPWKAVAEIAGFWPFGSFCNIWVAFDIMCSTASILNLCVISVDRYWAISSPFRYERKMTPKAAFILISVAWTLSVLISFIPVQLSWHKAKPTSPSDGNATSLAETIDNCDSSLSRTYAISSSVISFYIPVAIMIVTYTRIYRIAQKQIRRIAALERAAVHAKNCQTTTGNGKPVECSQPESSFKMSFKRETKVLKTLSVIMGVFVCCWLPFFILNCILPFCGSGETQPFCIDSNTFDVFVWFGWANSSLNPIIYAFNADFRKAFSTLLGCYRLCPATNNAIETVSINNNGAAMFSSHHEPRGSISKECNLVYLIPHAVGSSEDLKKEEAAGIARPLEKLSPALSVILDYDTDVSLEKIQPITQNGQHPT
Glioma ERSR ind: ER stress response induction in glioma; U87-MG GRP78 promoter luciferase reporter, 16 h; Potency, µM, for the others: at the highest dose activation, hits mostly activators; 420,000 compounds, 0.02% hits; active means well fitted activation curve with a large enough effect; further: potency means the concentration at half of the fitted maximal effect; series mostly up to about 76 µM; % of control where 0% means no effect; nearly all actives have a fitted effect of over 35% in size
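Stably transfected U87-MG glioma cells carrying a GRP78-based luciferase sensor; 16 h compound incubation. Luminescence end-point read 10 min after Bright-Glo addition at room temperature.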
TRHR enhancer: allosteric enhancers of human TRH receptor; enhancement, % at 2 µM; P34981; TRHR cells, fluo-8 calcium fluorescence, EC20 TRH enhancement; 360,000 compounds, 0.66% hits; in the data active means enhancement above about 30%; further: 0% is about no effect
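TRHR-expressing cells loaded with fluo-8 calcium dye were read kinetically (ex 480/em 530) during compound addition, then stimulated with an EC20 of TRH (10 nM final). Enhancement of the Gq-mediated intracellular calcium response was scored.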
D1 antagonist: human D1 dopamine receptor antagonism. 360,000 compounds, 3.2% hits. HEK293 TREx D1 cells, calcium flux, dopamine EC80; stronger effect = lower value. AID 504652. P21728. activity change, negative = inhibition, % at 10 µM; in the data active means activity change below about -30%; further: on the % scale 0 is the no-effect control and ±100 the full control effect
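HEK293 T-REx cells expressing inducible, force-coupled D1 receptor; no-wash Ca dye, 30–90 min RT. Cmpd → 180 s read at 1 Hz → EC80 DA → 180 s read.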
TRHR agonist: activates the human TRH receptor; P34981; TRHR cells, calcium flux fluo-8, FDSS agonist mode; activation, % at 2 µM; 360,000 compounds, 0.18% hits; AID 493084; further: 0% is about no effect
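Fluo-8-loaded TRHR cells; 10 s baseline, compound added, kinetic Ca2+ fluorescence read 1/s, agonist mode.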
D1 ag: agonists of human D1 dopamine receptor. HEK293 T-REx D1 cells, calcium flux, agonist mode. 360,000 compounds, 1% hits. AID 504660. activation, % at 2 µM. P21728; further: 0% is about no effect
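Inducible HEK293 T-REx D1 cells, force-coupled to calcium signalling, were plated at 4000 cells/well with tetracycline and held overnight at 30 C. After no-wash calcium dye loading, compound-evoked calcium rise over 180 s flagged agonists.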
* marks the source's active call; other numbers are inactive results. Unless noted, no stated cut-off is given here; in the data, active means activation above about 30%; inactive means the rest.

O=C1CSc2ccc(S(=O)(=O)NCc3ccc(F)cc3)cc2N1 was read as D1 PAM -8, Glioma ERSR ind -9%, TRHR enhancer 3, D1 antagonist -1, TRHR agonist 0 and D1 ag 5.
Screening O=c1cc(-c2ccccc2)oc2ccc3ccccc3c12 returned Glioma ERSR ind -12%.
`Cc1cccc(OCC(=O)Nc2cc(C)c(O)c(-c3nc4ccccc4o3)c2)c1` gave Glioma ERSR ind 1%.
For N#C/C(=C\c1ccc[nH]1)C(=O)Nc1ccccc1F the results were D1 PAM -5, Glioma ERSR ind 15%, TRHR enhancer 2, D1 antagonist -31*, TRHR agonist 1 and D1 ag 0.
Screening O=C(NCCCN1CCN(c2ccccc2F)CC1)c1nnc(Cc2ccc(Cl)cc2Cl)o1 returned D1 PAM -4, Glioma ERSR ind -1%, TRHR enhancer -3, D1 antagonist -55*, TRHR agonist 0 and D1 ag 21.
For CCCc1cc(=O)oc2cc(OCC(=O)OC)cc(OCC(=O)OC)c12 the results were D1 PAM -1, TRHR enhancer -2, D1 antagonist 2, TRHR agonist 0 and D1 ag 3.
Screening COc1ccc(NC(=O)C2(C)Cc3c(-c4cccc(NC(C)=O)c4)ccnc3O2)cn1 (stereo unspecified) returned Glioma ERSR ind -2%.
For O=C(c1ccc([N+](=O)[O-])o1)N1CCN(c2nc3c(Cl)cccc3s2)CC1 the results were D1 PAM -9, Glioma ERSR ind -3%, TRHR enhancer -8, D1 antagonist -34*, TRHR agonist 0 and D1 ag 3.
O=C(N/N=C/c1cccnc1)c1ccc2c(c1)OCO2 was read as D1 PAM -3, Glioma ERSR ind 5%, TRHR enhancer -1, D1 antagonist -35*, TRHR agonist 0 and D1 ag 3.
`CC(C)CC1NC(=O)N(CC(=O)Nc2cccc(Br)c2)C1=O` (stereo unspecified) gave D1 PAM -6, Glioma ERSR ind -2%, TRHR enhancer 12, D1 antagonist -39*, TRHR agonist 0 and D1 ag -2.
For O=C(COC(=O)/C=C/c1cccc([N+](=O)[O-])c1)Nc1ccc(Cl)cn1 the results were D1 PAM -6, Glioma ERSR ind -3%, TRHR enhancer -1, D1 antagonist -49*, TRHR agonist 0 and D1 ag 4.
Screening Cc1cc(C)c(-n2nnnc2SCC(=O)c2cccs2)c(C)c1 returned D1 PAM -4, Glioma ERSR ind -4%, TRHR enhancer -3, D1 antagonist -42*, TRHR agonist 1 and D1 ag 7.
C=CCn1c(SCc2c(F)c(F)c(F)c(F)c2F)nc(O)cc1=O was read as D1 PAM 7, Glioma ERSR ind -5%, TRHR enhancer -6, D1 antagonist -14, TRHR agonist 0 and D1 ag 33*.
Screening N#C/C(=C(/O)CN1C(=O)c2ccccc2C1=O)c1nc2ccccc2[nH]1 returned D1 PAM -1, Glioma ERSR ind -1%, TRHR enhancer -1, D1 antagonist -22, TRHR agonist -1 and D1 ag 3.
For COc1ccc(OC)c(-c2cc(Cl)c3c(c2)CC(CNC(=O)[C@@H]2CCCN2C(C)=O)O3)c1 (stereo partly specified) the results were Glioma ERSR ind -3%.
For Cc1ccc(S(=O)(=O)Nc2ccc(N(C)C)cc2)cc1 the results were D1 PAM 2, Glioma ERSR ind -1%, TRHR enhancer 1, D1 antagonist -8, TRHR agonist -2 and D1 ag 2.
For CCOC(=O)CNS(=O)(=O)c1ccc(S(=O)(=O)N2CCCC2)cc1 the results were D1 PAM 0, Glioma ERSR ind 1%, TRHR enhancer 8, D1 antagonist -103*, TRHR agonist 1 and D1 ag 6.
N#Cc1ccccc1S(=O)(=O)N1CCN(C(=O)[C@H](Cc2ccccc2)NC(=O)c2ccco2)CC1 was read as D1 PAM -10, Glioma ERSR ind -1%, TRHR enhancer 2, D1 antagonist -34*, TRHR agonist 1 and D1 ag 0.
`O=C1C(Cl)=C(N2CCCC2)C(=O)N1c1ccc(F)cc1` gave D1 PAM -5, Glioma ERSR ind 1%, TRHR enhancer 0, D1 antagonist -33*, TRHR agonist 0 and D1 ag 9.
`CCC(=O)Nc1cccc(C2=NOC3(C2)C[C@H](C(N)=O)N(C(=O)CC#N)C3)c1` (stereo partly specified) gave D1 PAM 3, Glioma ERSR ind -5%, TRHR enhancer 7, D1 antagonist -12, TRHR agonist 0 and D1 ag 0.
CCn1c(Cl)c(C=O)s/c1=N\S(=O)(=O)c1ccccc1 was read as D1 PAM -12, Glioma ERSR ind -18%, TRHR enhancer -11, D1 antagonist -38*, TRHR agonist 2 and D1 ag 2.
Cn1cccc1/C=N/n1c(-c2ccc(Cl)cc2Cl)n[nH]c1=S was read as D1 PAM -2, Glioma ERSR ind 11%, TRHR enhancer 2, D1 antagonist 3, TRHR agonist 3 and D1 ag 44*.
`COc1ccc(NS(=O)(=O)c2ccc(S(=O)(=O)N3CCOCC3)cc2)cc1` gave D1 PAM -4, Glioma ERSR ind -6%, TRHR enhancer 2, D1 antagonist -33*, TRHR agonist 2 and D1 ag 34*.
For S=C1NC2(CCCC2)N=C1c1ccccc1 the results were D1 PAM -3, Glioma ERSR ind 8%, TRHR enhancer 1, D1 antagonist -15, TRHR agonist 0 and D1 ag 2.
`Cc1cc(NC(=O)CN2C(=O)NC(CC(C)C)C2=O)ccc1Br` (stereo unspecified) gave D1 PAM -8, Glioma ERSR ind 0%, TRHR enhancer -2, D1 antagonist -8, TRHR agonist 0 and D1 ag 0.
For Cc1nnsc1-c1onc(C)c1C(=O)Nc1cc(Cl)cc(Cl)c1 the results were D1 PAM -12, Glioma ERSR ind -5%, TRHR enhancer -9, D1 antagonist -34*, TRHR agonist 0 and D1 ag 9.
Screening Cc1ccc(C(C)C)c(OCCSc2nc(-c3ccccc3F)nc3cc(=O)[nH]n23)c1 returned D1 PAM -6, Glioma ERSR ind 0%, TRHR enhancer -15, D1 antagonist -12, TRHR agonist -1 and D1 ag 38*.
